Compounds without any hit were thinned out: in the full panel of roughly 83,000, 20% have a hit.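 Cells were grown in 96-well plates and exposed to the test compound at a single concentration for 48 hours; results are reported as percent growth, with values below 10 considered active.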 Unmarked numbers belong to inactive results. Calls of active or inactive are those of the source.

This test has as its system HL-60(TB) leukemia. Nature of the test: NCI-60 one-dose screen, 48 h (100 = growth as untreated, 0 = no growth, -100 = all killed). Conditions: 10 µM unless noted.
With `CCOC(=O)/C=C1\S/C(=N\Nc2ccc([N+](=O)[O-])cc2[N+](=O)[O-])N(Cc2ccccc2)C1=O`, the growth was 76.3%. For the molecule `COc1cc(C(=O)N/N=C/c2cc3cc(OCc4ccccc4)ccc3nc2OC)cc(OC)c1OC`, the growth is 98.9%. The value for `CCCCCCCCCCCCCCCCCC1=NC(C)(C)CN1CC(C)O` (stereo not drawn) was 61%; that for `CC(=O)Oc1ccccc1C(=O)Nc1ncc([N+](=O)[O-])s1` was -43.8% (active). The value for `COC(=O)C1=C(C(=O)ON)C2C=CC1(C(Cc1ccccc1)Nc1ccccc1)O2` (stereo not drawn) was 18.9%; that for `COc1ccc(C2CC(c3ccc(Nc4ccnc5cc(Cl)ccc45)cc3)=NN2C=O)cc1` (stereo not drawn) was -42.6% (active). For `ClC1=C2NC=NC2n2c(nnc2-c2ccc(Cl)cc2)N1` (stereo not drawn) the value was 118%; for `Cc1nc2ccccc2c(/C=C/c2ccccc2)c1C(=O)/C=C/c1ccccc1`, 23.1%; for `COC(=O)C(=Cc1ccccc1[N+](=O)[O-])C(=O)OC`, -48% (active). As for `COc1ccc(Cn2cc(COc3ccc4c5ccnc(C)c5n(CCCc5ccccc5)c4c3)nn2)cc1`, the growth was -55.7% (active). For `O=C(CSc1nc2ccccc2[nH]1)c1ccc(N2CCOCC2)cc1` the value was 113%; for `O=C1/C(=C/c2ccccc2F)CN(C(=O)C(Cl)Cl)C/C1=C\c1ccccc1F`, -30.7% (active); for `CCCCCCCCCCCCCC[n+]1ccc(C(N)=O)cc1`, -50.6% (active).

As for `CC[N+](CC)=c1ccc2nc3c(cc(N)c4ccccc43)oc-2c1`, the growth is -55.6% (active). The value for `N#Cc1c(-c2ccc(F)cc2)nc(N=Nc2c(O)[nH]c3ccccc23)nc1N1CCOCC1` was 101%. Regarding `O=[N+]([O-])c1ccc(S(=O)(=O)N2CCN(c3ccnc4cc(Cl)ccc34)CC2)c([N+](=O)[O-])c1`, the growth is 75.7%.

Take `COc1ccc(C/C(=C(\C)c2ccc(OCCN3CCCC3)cc2)c2ccc(OCCN3CCCC3)cc2)cc1`: the growth is -58.1% (active).

As to `Fc1ccc2[nH]cc(SSc3c[nH]c4ccc(F)cc34)c2c1`, the growth is -32.3% (active). For `CC(C)(C)Nc1c(-c2c3ccccc3cc3ccccc23)nc2ccccn12` the value was 74.4%; for `O=[N+]([O-])c1c(O)c(CNCCCO)cc(CNCCCO)c1O`, 75.8%.

Turning to `C=C1CC2(OC1=O)C(=O)N(CCCCCCCN1C(=O)C3(CC(=C)C(=O)O3)c3ccccc31)c1ccccc12` (stereo not drawn), the growth is 11.7%. For `NC(=O)c1cc(I)ccc1NC(=O)COc1ccc(Cl)cc1Cl` the value was 76.9%. For `Cc1cccc2c1C[C@@]1(C2=O)C(c2ccc(C(C)(C)C)cc2)=NOS1=O` (stereo partly drawn) the value was 100%; for `COCCOC(=O)COc1ccc(OC)cc1`, 90.7%; for `COCCOC(=O)NC(=O)Nc1ccc(C(=O)c2ccc(Cl)cc2)cc1`, -13.3% (active).

With `O=C(CSc1nc2sc3c(c2c(=O)n1-c1ccccc1)CCCCC3)N/N=C/c1cccc([N+](=O)[O-])c1`, the growth was 103%. The value for `NC1=NN(O)C2=CC([N+](=O)[O-])C=CC2=N1` (stereo not drawn) was 103%; that for `CCOC(=O)c1cc(C(=O)c2ccc(OC)cc2)n2ccc(/C=C/c3cc[n+](CC(=O)c4ccc(OC)cc4)cc3)cc12` was 0.722% (active).

The values are drawn from PubChem BioAssay (NCI).
